The values that follow come from PubChem BioAssay AID485288 (Southern Research Specialized Biocontainment Screening …, 2010).

Measured potencies and affinities stand elsewhere. Calls of active or inactive are those of the source. The rule behind the calls is not given here.

For the assay, the target named is Large T antigen (Simian virus 40) (UniProt P03070). As to the kind of experiment: inhibition of TAg ATP hydrolysis – biochemical, ADP-Hunter detection, purified TAg, synthesized compounds, set 3, SAR follow-up (AID 485288). Conditions: purified TAg ATPase, ADP-Hunter fluorescence; series mostly up to 100 µM; inhibition: at the top concentration.
Sequence of Large T antigen (Simian virus 40) (P03070 whole entry, looked up): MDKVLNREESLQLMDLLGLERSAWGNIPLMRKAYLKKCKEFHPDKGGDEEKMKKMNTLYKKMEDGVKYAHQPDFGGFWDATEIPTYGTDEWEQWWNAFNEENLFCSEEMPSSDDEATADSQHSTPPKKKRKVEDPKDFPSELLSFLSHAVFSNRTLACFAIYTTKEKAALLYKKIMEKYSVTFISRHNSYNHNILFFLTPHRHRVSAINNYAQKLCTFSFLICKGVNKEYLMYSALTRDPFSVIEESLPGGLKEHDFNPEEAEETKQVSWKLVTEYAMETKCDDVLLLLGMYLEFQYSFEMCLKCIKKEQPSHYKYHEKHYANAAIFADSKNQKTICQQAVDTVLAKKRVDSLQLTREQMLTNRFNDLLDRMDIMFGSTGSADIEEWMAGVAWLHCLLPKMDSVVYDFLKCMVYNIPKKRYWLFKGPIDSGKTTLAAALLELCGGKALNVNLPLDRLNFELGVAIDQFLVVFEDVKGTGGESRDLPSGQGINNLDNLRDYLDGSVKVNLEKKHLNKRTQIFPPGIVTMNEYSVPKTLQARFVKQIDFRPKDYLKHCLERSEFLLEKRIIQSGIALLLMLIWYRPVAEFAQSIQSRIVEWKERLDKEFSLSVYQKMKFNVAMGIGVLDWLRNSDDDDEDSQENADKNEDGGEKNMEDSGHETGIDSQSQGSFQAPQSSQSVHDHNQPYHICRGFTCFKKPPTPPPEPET
The term inhibition denotes the drop in the measured response relative to a control, in per cent. On to `Oc1ccccc1Cc1ccccc1O`, for which the “inhibition” value is -4.68% (inactive). On to `Cc1ccccc1-n1nnnc1C(C)(C)N1CCCC1`, for which the “inhibition” value was -23.9% (inactive). Consider `Oc1ccc(Cl)cc1Cc1cc(Cl)ccc1O`, for which the “inhibition” value was 41% (inactive).

Consider `CC(C)(c1nnnn1-c1ccccc1)N1CCOCC1`, for which the “inhibition” value is -20.2% (inactive). As to `FC(F)(c1nnnn1-c1ccccc1)c1nnc2ccccn12`, the “inhibition” value is 15.4% (inactive). Next, `CC(C)(c1nnnn1-c1ccc(Cl)cc1)N1CCN(C(=O)c2ccco2)CC1`: 24.2% (inactive); `CC(=O)c1cc(C(C)(C)c2ccc(O)cc2)cc(C(C)=O)c1O`: -21.9% (inactive); `Cc1ccc(-n2nnnc2C(C)(C)N2CCCCC2)cc1`: 32% (inactive). To `CC(C)(c1ccc(O)cc1)c1ccc(Cl)cc1` belongs 49.8% (inactive).
